Screen size: about 5,500 compounds; about 2,000 (36%) were called active. Another 18% or so got no clear call; they are omitted. No stated cut-off is given here; in the data, active means normalized growth mostly below about 0.91 (no sharp cut-off); inconclusive means no clear call, values can overlap the other calls; inactive means mostly above about 0.92. The list shows a part of the results.
Assay: chemical genetic growth profiling, strain panel (AID 1159580);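 further: tested at 20 µM; growth read once vehicle control cultures reached saturation at 30 °C; 1 = growth at the plate median or of vehicle wells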
Conditions: growth OD
[1] = S. cerevisiae deletion strains, locus YAL013W, strain DEP1, stronger effect = lower value
[2] = S. cerevisiae deletion strains, locus YBR229C, strain ROT2, stronger effect = lower value
[3] = S. cerevisiae deletion strains, locus YDL101C, strain DUN1, stronger effect = lower value
[4] = S. cerevisiae deletion strains, locus YDL134C, strain PPH21, stronger effect = lower value
[5] = S. cerevisiae deletion strains, locus YDR150W, strain NUM1, stronger effect = lower value
[6] = S. cerevisiae deletion strains, locus YEL061C, strain CIN8, stronger effect = lower value
[7] = S. cerevisiae deletion strains, locus YGR078C, strain PAC10, stronger effect = lower value
[8] = S. cerevisiae deletion strains, locus YHR030C, strain SLT2, stronger effect = lower value
[9] = S. cerevisiae deletion strains, locus YHR087W, strain rtc3, stronger effect = lower value
[10] = S. cerevisiae deletion strains, locus YJR043C, strain POL32, stronger effect = lower value
[11] = S. cerevisiae deletion strains, locus YJR075W, strain HOC1, stronger effect = lower value
[12] = S. cerevisiae deletion strains, locus YLR039C, strain RIC1, stronger effect = lower value
[13] = S. cerevisiae deletion strains, locus YLR058C, strain SHM2 (second series), stronger effect = lower value
[14] = S. cerevisiae deletion strains, locus YLR085C, strain ARP6, stronger effect = lower value
[15] = S. cerevisiae deletion strains, locus YLR262C, strain YPT6, stronger effect = lower value
[16] = S. cerevisiae deletion strains, locus YML094W, strain GIM5, stronger effect = lower value
[17] = S. cerevisiae deletion strains, locus YMR219W, strain ESC1, stronger effect = lower value
[18] = S. cerevisiae deletion strains, locus YMR263W, strain SAP30, stronger effect = lower value
[19] = S. cerevisiae deletion strains, locus YMR307W, strain GAS1, stronger effect = lower value
[20] = S. cerevisiae deletion strains, locus YNL153C, strain GIM3, stronger effect = lower value
[21] = S. cerevisiae deletion strains, locus YNL298W, strain CLA4 (second series), stronger effect = lower value
[22] = S. cerevisiae deletion strains, locus YNL322C, strain KRE1, stronger effect = lower value
[23] = S. cerevisiae deletion strains, locus YNR030W, strain Alg12, stronger effect = lower value
[24] = S. cerevisiae deletion strains, locus YPL055C, strain LGE1, stronger effect = lower value
[25] = S. cerevisiae deletion strains, locus YPL241C, strain CIN2, stronger effect = lower value
[26] = S. cerevisiae deletion strains, locus YPR135W, strain CTF4, stronger effect = lower value
[27] = S. cerevisiae deletion strains, locus YAR019C, strain CDC15, stronger effect = lower value
[28] = S. cerevisiae deletion strains, locus YBL105C, strain PKC1, stronger effect = lower value
[29] = S. cerevisiae deletion strains, locus YBR135W, strain CKS1, stronger effect = lower value
[30] = S. cerevisiae deletion strains, locus YBR136W, strain MEC1, stronger effect = lower value
[31] = S. cerevisiae deletion strains, locus YBR160W, strain CDC28, stronger effect = lower value
[32] = S. cerevisiae deletion strains, locus YDL017W, strain CDC7, stronger effect = lower value
[33] = S. cerevisiae deletion strains, locus YDL028C, strain MPS1, stronger effect = lower value
[34] = S. cerevisiae deletion strains, locus YDL108W, strain KIN28, stronger effect = lower value
[35] = S. cerevisiae deletion strains, locus YDL132W, strain cdc53, stronger effect = lower value
[36] = S. cerevisiae deletion strains, locus YDL214C, strain PRR2, stronger effect = lower value
[37] = S. cerevisiae deletion strains, locus YDR052C, strain DBF4, stronger effect = lower value
[38] = S. cerevisiae deletion strains, locus YDR054C, strain cdc34, stronger effect = lower value
[39] = S. cerevisiae deletion strains, locus YDR226W, strain ADK1, stronger effect = lower value
[40] = S. cerevisiae deletion strains, locus YDR477W, strain SNF1, stronger effect = lower value
[41] = S. cerevisiae deletion strains, locus YER123W, strain YCK3, stronger effect = lower value
[42] = S. cerevisiae deletion strains, locus YER133W, strain GLC7, stronger effect = lower value
[43] = S. cerevisiae deletion strains, locus YFL009W, strain cdc4, stronger effect = lower value
[44] = S. cerevisiae deletion strains, locus YFL029C, strain CAK1, stronger effect = lower value
[45] = S. cerevisiae deletion strains, locus YFR003C, strain YPI1, stronger effect = lower value
[46] = S. cerevisiae deletion strains, locus YFR019W, strain FAB1, stronger effect = lower value
[47] = S. cerevisiae deletion strains, locus YFR028C, strain CDC14, stronger effect = lower value
[48] = S. cerevisiae deletion strains, locus YGR040W, strain KSS1, stronger effect = lower value
[49] = S. cerevisiae deletion strains, locus YGR052W, strain FMP48, stronger effect = lower value
[50] = S. cerevisiae deletion strains, locus YGR092W, strain DBF2, stronger effect = lower value
[51] = S. cerevisiae deletion strains, locus YHR079C, strain IRE1, stronger effect = lower value
[52] = S. cerevisiae deletion strains, locus YHR082C, strain KSP1, stronger effect = lower value
[53] = S. cerevisiae deletion strains, locus YHR205W, strain SCH9, stronger effect = lower value
[54] = S. cerevisiae deletion strains, locus YIL147C, strain SLN1, stronger effect = lower value
[55] = S. cerevisiae deletion strains, locus YJL095W, strain BCK1, stronger effect = lower value
[56] = S. cerevisiae deletion strains, locus YJL128C, strain PBS2, stronger effect = lower value
[57] = S. cerevisiae deletion strains, locus YJL157C, strain FAR1, stronger effect = lower value
[58] = S. cerevisiae deletion strains, locus YJR016C, strain ILV3, stronger effect = lower value
[59] = S. cerevisiae deletion strains, locus YJR066W, strain TOR1 (second series), stronger effect = lower value
[60] = S. cerevisiae deletion strains, locus YJR066W, strain TOR1, stronger effect = lower value
[61] = S. cerevisiae deletion strains, locus YKL048C, strain ELM1, stronger effect = lower value
[62] = S. cerevisiae deletion strains, locus YKL067W, strain YNK1, stronger effect = lower value
[63] = S. cerevisiae deletion strains, locus YKL101W, strain HSL1, stronger effect = lower value
[64] = S. cerevisiae deletion strains, locus YKL193C, strain SDS22, stronger effect = lower value
[65] = S. cerevisiae deletion strains, locus YKL203C, strain TOR2, stronger effect = lower value
[66] = S. cerevisiae deletion strains, locus YLR113W, strain HOG1, stronger effect = lower value
[67] = S. cerevisiae deletion strains, locus YLR133W, strain CKI1, stronger effect = lower value
[68] = S. cerevisiae deletion strains, locus YLR403W, strain SFP1, stronger effect = lower value
[69] = S. cerevisiae deletion strains, locus YML070W, strain DAK1, stronger effect = lower value
[70] = S. cerevisiae deletion strains, locus YMR001C, strain CDC5, stronger effect = lower value
[71] = S. cerevisiae deletion strains, locus YMR205C, strain PFK2 (second series), stronger effect = lower value
[72] = S. cerevisiae deletion strains, locus YMR277W, strain FCP1, stronger effect = lower value
[73] = S. cerevisiae deletion strains, locus YNL006W, strain LST8, stronger effect = lower value
[74] = S. cerevisiae deletion strains, locus YNL020C, strain ARK1, stronger effect = lower value
[75] = S. cerevisiae deletion strains, locus YNL161W, strain CBK1, stronger effect = lower value
[76] = S. cerevisiae deletion strains, locus YNL183C, strain NPR1, stronger effect = lower value
[77] = S. cerevisiae deletion strains, locus YNL207W, strain RIO2, stronger effect = lower value
[78] = S. cerevisiae deletion strains, locus YNL222W, strain SSU72, stronger effect = lower value
[79] = S. cerevisiae deletion strains, locus YNL307C, strain MCK1 (second series), stronger effect = lower value
[80] = S. cerevisiae deletion strains, locus YOL078W, strain AVO1, stronger effect = lower value
[81] = S. cerevisiae deletion strains, locus YOL136C, strain PFK27, stronger effect = lower value
[82] = S. cerevisiae deletion strains, locus YOR061W, strain CKA2, stronger effect = lower value
[83] = S. cerevisiae deletion strains, locus YOR119C, strain RIO1, stronger effect = lower value
[84] = S. cerevisiae deletion strains, locus YOR231W, strain MKK1, stronger effect = lower value
[85] = S. cerevisiae deletion strains, locus YOR329C, strain SCD5, stronger effect = lower value
[86] = S. cerevisiae deletion strains, locus YPL031C, strain PHO85, stronger effect = lower value
[87] = S. cerevisiae deletion strains, locus YPL153C, strain RAD53, stronger effect = lower value
[88] = S. cerevisiae deletion strains, locus YPL204W, strain HRR25, stronger effect = lower value
[89] = S. cerevisiae deletion strains, locus YPL209C, strain IPL1, stronger effect = lower value
[90] = S. cerevisiae deletion strains, locus YPL256C, strain CLN2, stronger effect = lower value
[91] = S. cerevisiae deletion strains, locus YPR025C, strain CCL1, stronger effect = lower value
[92] = S. cerevisiae deletion strains, locus YPR106W, strain ISR1, stronger effect = lower value
[93] = S. cerevisiae deletion strains, locus YPR111W, strain DBF20, stronger effect = lower value
[94] = S. cerevisiae deletion strains, strain NNK1, stronger effect = lower value
[95] = S. cerevisiae deletion strains, strain TSCII, stronger effect = lower value

Measured: normalized growth

C=CCn1c(COc2c(Br)cc(C)c3c2CCC3)n[nH]c1=S
active: [6] 0.896 | [8] 0.544 | [12] 0.491 | [14] 0.558 | [15] 0.571 | [16] 0.841 | [18] 0.846 | [19] 0.324 | [21] 0.764 | [23] 0.874 | [25] 0.847 | [26] 0.612
inactive: [1] 0.968 | [2] 0.977 | S. cerevisiae deletion strains, locus YCL061C, strain MRC1, stronger effect = lower value 0.969 | [3] 0.975 | [4] 0.965 | [5] 0.857 | [7] 0.978 | [9] 1.01 | [10] 0.98 | [11] 0.992 | [13] 0.991 | [17] 0.988 | [20] 0.975 | [22] 0.991 | [24] 1.08

Cc1ccc(OCc2n[nH]c(=S)n2Cc2ccccc2)c2c1CCC2
active: [41] 0.609 | [46] 0.68 | [8] 0.283 | [52] 0.53 | [61] 0.782 | [63] 0.722 | [66] 0.698 | [79] 0.621 | [87] 0.609 | [90] 0.655
inactive: [27] 0.987 | [28] 0.988 | [29] 0.982 | [30] 0.98 | [31] 0.985 | [32] 0.987 | [33] 0.975 | [3] 0.994 | [34] 0.973 | [35] 0.99 | [36] 0.823 | [37] 0.995 | [38] 0.988 | [39] 0.988 | [40] 0.817 | [42] 0.841 | [43] 0.984 | [44] 0.992 | [45] 0.985 | [47] 0.984 | [48] 0.801 | [49] 0.647 | [50] 0.495 | [51] 0.619 | [53] 0.908 | [54] 0.967 | [55] 0.656 | [56] 0.955 | [57] 0.803 | [58] 0.986 | [59] 0.797 | [60] 0.73 | [62] 0.838 | [64] 0.988 | [65] 0.829 | [67] 0.793 | [68] 0.84 | [69] 0.752 | [70] 0.984 | [71] 0.847 | [72] 0.986 | [73] 0.998 | [74] 0.713 | [75] 0.99 | [76] 0.628 | [77] 0.988 | [78] 0.986 | [80] 0.985 | [81] 0.785 | [82] 0.751 | [83] 0.883 | [84] 0.677 | [85] 0.988 | [86] 0.746 | [88] 0.723 | [89] 0.984 | [91] 0.989 | [92] 0.992 | [93] 0.99 | [94] 1 | [95] 0.991

CSc1nnc(COc2ccc(C)c3c2CCC3)n1-c1ccccc1
inactive: [27] 0.982 | [28] 0.98 | [29] 0.986 | [30] 0.984 | [31] 0.984 | [32] 0.991 | [33] 0.991 | [3] 0.974 | [34] 0.992 | [35] 0.98 | [36] 0.96 | [37] 0.98 | [38] 0.976 | [39] 0.977 | [40] 0.972 | [41] 0.96 | [42] 0.941 | [43] 0.974 | [44] 0.981 | [45] 0.979 | [46] 0.978 | [47] 0.978 | [48] 0.962 | [49] 1.05 | [50] 0.948 | [8] 1.1 | [51] 1.05 | [52] 1.02 | [53] 0.972 | [54] 0.987 | [55] 1.03 | [56] 0.931 | [57] 0.968 | [58] 0.988 | [59] 0.934 | [60] 1.07 | [61] 0.964 | [62] 0.966 | [63] 0.964 | [64] 0.98 | [65] 1.04 | [66] 0.924 | [67] 0.979 | [68] 0.968 | [69] 0.966 | [70] 0.98 | [71] 0.974 | [72] 0.98 | [73] 0.98 | [74] 0.976 | [75] 0.982 | [76] 1.05 | [77] 0.979 | [78] 0.985 | [79] 0.968 | [80] 0.987 | [81] 0.963 | [82] 0.959 | [83] 0.992 | [84] 1.02 | [85] 0.987 | [86] 0.961 | [87] 0.959 | [88] 0.967 | [89] 0.983 | [90] 0.995 | [91] 0.984 | [92] 0.98 | [93] 0.97 | [94] 0.975 | [95] 0.974

Cc1ccc(OCc2nnc(SCC(=O)c3ccc(F)cc3)n2-c2ccccc2)c2c1CCC2
inactive: [1] 0.982 | [2] 0.987 | [3] 0.961 | [4] 0.982 | [5] 0.972 | [6] 0.982 | [7] 0.966 | S. cerevisiae deletion strains, locus YGR229C, strain SMI1, stronger effect = lower value 0.984 | [8] 0.964 | [9] 0.957 | S. cerevisiae deletion strains, locus YJL187C, strain SWE1, stronger effect = lower value 0.983 | [10] 0.969 | [11] 0.986 | [12] 0.968 | [13] 0.978 | [14] 0.957 | [15] 0.961 | [16] 0.947 | [17] 0.99 | [18] 0.982 | [19] 1.01 | S. cerevisiae deletion strains, locus YNL128W, strain TEP1, stronger effect = lower value 0.992 | [20] 0.989 | [21] 0.972 | [22] 0.993 | [23] 0.98 | S. cerevisiae deletion strains, locus YOL006C, strain TOP1, stronger effect = lower value 0.963 | [24] 0.956 | [25] 1.04 | [26] 0.867 | S. cerevisiae strains, strain wild type, stronger effect = lower value 0.971

From PubChem BioAssay AID1159580 (chemical genetic matrix, 2015)
